Bioassay records: PubChem BioAssay, several laboratories
An excerpt weighted towards active compounds, which were near 3.3% of everything screened.
HNF4A DNA FP: change in binding of human HNF4 alpha to DNA; P41235; HNF4a-FITC DNA binding, fluorescence polarization, 1 h; activity change, % at 10 µM; 0.3% of 360,000 active; in the data active = activity change above about 30%, passing the limit was not always enough
Target sequence (P41235 whole entry, looked up): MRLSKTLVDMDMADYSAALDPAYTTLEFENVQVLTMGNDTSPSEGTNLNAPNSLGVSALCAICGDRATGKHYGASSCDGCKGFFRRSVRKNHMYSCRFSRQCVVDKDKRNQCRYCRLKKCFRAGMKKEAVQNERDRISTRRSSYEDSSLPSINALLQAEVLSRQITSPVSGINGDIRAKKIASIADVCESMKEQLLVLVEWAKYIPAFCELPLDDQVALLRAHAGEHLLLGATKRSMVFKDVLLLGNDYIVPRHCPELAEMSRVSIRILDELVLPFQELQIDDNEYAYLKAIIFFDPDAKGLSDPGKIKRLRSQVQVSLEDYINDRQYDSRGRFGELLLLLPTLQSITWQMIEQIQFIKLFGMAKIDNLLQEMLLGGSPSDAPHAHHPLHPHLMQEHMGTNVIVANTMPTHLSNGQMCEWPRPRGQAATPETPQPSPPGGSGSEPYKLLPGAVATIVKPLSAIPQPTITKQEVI
TPT1 inhibitor: blocks Candida albicans tRNA 2'-phosphotransferase; recombinant caTPT1, FP RNA substrate dephosphorylation; AID 1962; 0.81% of 300,000 active; inhibition, % at 5 µM;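 active = inhibition above the mean of all tested compounds plus 3 SD, set per screening campaign, cut at about 24% in these data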
CendR NRP1 mod: modulators of CendR peptide binding to human neuropilin-1; inhibition, % at 25 µM; O14786; FAM-RPARPAR peptide binding to NRP-1, fluorescence polarization; AID 602438; 0.85% of 360,000 active;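 active = inhibition or corrected inhibition above about 18%, plus a signal ratio from 0.5 to 1.5, limit read from the data, passing the limit was not always enough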
PHOSPHO1 inh: inhibitors of human PHOSPHO1 phosphatase | 1.1% of 290,000 active | inhibition, % at 13.3 µM | recombinant PHOSPHO1, absorbance phosphatase assay | AID 1565 | Q8TCT1; in the data active = inhibition above about 60%
Rpn11 inh: inhibitors of human proteasome Rpn11. O00487. human 26S proteasome, Ub4-pepOG fluorescence polarization; 20S core pre-blocked with epoxomicin. inhibition, % at 20 µM. 0.59% of 360,000 active. AID 588493;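 active = inhibition at 20 µM, scaled to each plate's controls, above about 33%, limit read from the data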
Fh CTSL1 inh: blocks F. hepatica cathepsin L1 in PFM18AAP counter-screen; recombinant F. hepatica cathepsin L1, Z-Leu-Arg-MCA fluorescence; inhibition, % at 5.96 µM; 0.49% of 300,000 active;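 active = inhibition above the mean of all tested compounds plus 3 SD, set per screening campaign, cut at about 17% in these data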
Rpn11 inh conf: Rpn11 inhibition confirmation, single concentration; inhibition, % at 20 µM; purified human 26S proteasome, Ub4-pepOG fluorescence polarization; proteasome pretreated with epoxomicin; 29% of 1,900 active; shares compounds with Rpn11 inh
MMP-2 counter: blocks human MMP-2, flagging nonselective RPN11 hits. 4% of 1,900 active. inhibition, % at 20 µM. shares compounds with Rpn11 inh. recombinant MMP-2, FRET peptide cleavage fluorescence;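 note: human MMP-2 activated beforehand with APMA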
Thrombin FP: blocks bovine thrombin, flagging nonselective RPN11 hits | 13% of 1,900 active | shares compounds with Rpn11 inh | bovine thrombin cleavage of Ub4-pepOG, fluorescence polarization | inhibition, % at 20 µM;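 active = mean inhibition at least 40% at 20 µM, or signal 3 deviations below plate average, so some actives read negative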
Of the large screens only hits and unclear results are named; the others gave an inactive call (follow-up assays come after a bar, where shown). Cut-off read from the data, not from the text of the source, unless noted: active = inhibition above about 40%; inactive = the rest.

Cc1nnc(NNS(=O)(=O)c2ccc(Cl)cc2)[nH]c1=O	none
c1cc(C2CCCCC2)ccc1Oc1nc(N2CCOCC2)nc(N2CCOCC2)n1	Rpn11 inh 131 | Rpn11 inh conf inactive | MMP-2 counter inactive | Thrombin FP inactive
CC(C)(C)OC(=O)N1Cc2ccccc2C[C@H]1C(=O)NCC(=O)NCC1CCCO1 (some centres undefined)	none
Oc1c(Br)cc2oc3c(c2c1CNCc1ccccc1)CCCC3	none
Cc1ccc(C2C(/C=C3/SC(=S)NC3=O)=C(c3cccs3)Oc3ccccc32)cc1 (centres undefined)	Rpn11 inh 49 | Rpn11 inh conf 45 | MMP-2 counter 41 | Thrombin FP inactive
COc1cc(/C=N/NC(=S)NCCc2ccccc2)cc(OC)c1OC	none (no result: TPT1 inhibitor, Fh CTSL1 inh)
COc1ccc2c(C)cc(SCC(=O)NC3CCCCC3)nc2c1	none (no result: TPT1 inhibitor, PHOSPHO1 inh, Fh CTSL1 inh)
Cc1cc(C)c(C(=O)/C=C/c2cccs2)c(=O)[nH]1	Rpn11 inh 45 | Rpn11 inh conf inactive | MMP-2 counter inactive | Thrombin FP inactive
Cc1cc(NS(=O)(=O)c2ccc(NC(=O)c3ccc(Br)o3)cc2)nc(C)n1	none
O=C1/C(=C/c2cccc([N+](=O)[O-])c2)Oc2cc(O)ccc21	none
Cc1c(O)ccc(C(=O)CN2CCN(c3ccccc3F)CC2)c1O	none
COc1ccc(/C=C/C(=O)c2c(C)cc(C)[nH]c2=O)c2ccccc12	Rpn11 inh 44 (no result: PHOSPHO1 inh) | Rpn11 inh conf inactive | MMP-2 counter inactive | Thrombin FP inactive
CCc1ccc(C(=O)NNc2ccc(Cl)cc2)cc1	Rpn11 inh 37 | Rpn11 inh conf inactive | MMP-2 counter inactive | Thrombin FP inactive
Cc1ccc(-c2nc(N)sc2C)cc1	none
Cc1cc(C)nc(SCC(=O)Nc2ccc(S(=O)(=O)Nc3ncccn3)cc2)n1	none
O=C(Nc1ccccc1-c1nnc(SCc2ccc(Cl)cc2)o1)c1ccccc1	Rpn11 inh 66 | Rpn11 inh conf inactive | MMP-2 counter inactive | Thrombin FP inactive
Cc1ccc(-c2c(C#N)c(N)n3c(nc4ccccc43)c2C#N)cc1	Rpn11 inh 62.7 | Rpn11 inh conf 63.3 | MMP-2 counter inactive | Thrombin FP 82.1
O=C(/C=C/c1ccc(Br)cc1)c1ccc(NC(=O)c2ccco2)cc1	Rpn11 inh 55 | Rpn11 inh conf inactive | MMP-2 counter inactive | Thrombin FP inactive
O=C(CCN1C(=O)/C(=C/C=C/c2ccccc2)SC1=S)Nc1nc2ccccc2s1	Rpn11 inh 54 | Rpn11 inh conf inactive | MMP-2 counter inactive | Thrombin FP inactive
COc1ccccc1-n1cnc2c(c1=O)c1nc3ccccc3nc1n2-c1ccc(C)cc1	Rpn11 inh 90 | Rpn11 inh conf inactive | MMP-2 counter inactive | Thrombin FP inactive
CCc1cccc(NC(=S)Nc2cccc3ccccc23)c1	none
O=C(NC(=S)NC1CCCc2ccccc21)c1ccc(F)cc1 (centres undefined)	none
O=C(CCS(=O)(=O)c1ccccc1Cl)NCCC1=CCCCC1	none
O=C(NN=C1CCCCCCC1)c1ccc2ccccc2n1	none
COc1ccc(NCC(=O)Nc2ccc(Br)cc2F)c(OC)c1	Rpn11 inh 39.7 | Rpn11 inh conf inactive | MMP-2 counter inactive | Thrombin FP inactive
O=C(CCCN1C(=O)/C(=C/c2ccc3c(c2)OCO3)SC1=S)Nc1ccc(C(=O)O)cc1	Rpn11 inh 56 | Rpn11 inh conf 52 | MMP-2 counter inactive | Thrombin FP inactive
CCOC(OCC)c1cn(Cc2ccc(C(=O)c3ccccc3)cc2)nn1	none
